{"source": "PubChem BioAssay (NCI)", "note": "Compounds without any hit were thinned out: in the full panel of roughly 83,000, 20% have a hit.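 A percent growth of 40 corresponds to 60% growth inhibition; 0 means no net growth; -100 means all cells died. Active threshold: below 10.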 Unmarked numbers belong to inactive results. Activity calls are given as the source filed them."}
{"system": "CCRF-CEM leukemia", "experiment": "NCI-60 one-dose screen, 48 h (100 = growth as untreated, 0 = no growth, -100 = all killed)", "details": "10 µM unless noted", "method": "Growth inhibition of the CCRF-CEM human tumor cell line is measured as a screen for anti-cancer activity. Cells are grown in 96 well plates and exposed to the test compound for 48 hours. Compounds are tested at a single concentration, which is 10^-5 M for most compounds. The reported endpoint is percent growth (GI% or GIPRCNT), where numbers from 0 - 100% represent growth inhibition, and numbers from -100% - 0 represent cell death. For example, a value of 40 represents 60% growth inhibition. A value of 0 means no net growth occurred over the course of the experiment. A value of -40 indicates 40% of cells at the beginning of the experiment died by the end of the experiment. A value of -100 means all cells are dead at the end of the experiment.\nNCI-60 Human Tumor Cell Lines Screen was performed using the standard one-dose NCI protocol, which is described in more detail at https://dtp.cancer.gov/discovery_development/nci-60/default.htm.\nCompounds with GIPRCNT values below 10 were considered active. Activity score was based on GIPRCNT using the following formula: […]\nScore is 0 for GIPRCNT values of 100 or above, 50 for GIPRCNT values of 0, and 100 for GIPRCNT values of -100."}
{"smiles": "CC/C(=C(/c1ccc(O)cc1)c1ccc(OCCN2CCCCC2)cc1)c1ccc(OC)cc1", "growth": "42.1%"}
{"smiles": "C=C(C)[C@@H]1CC[C@]2(C(=O)N3CCNCC3)CC[C@]3(C)[C@H](CC[C@@H]4[C@@](C)(CCC(=O)N5CCNCC5)[C@H](C(=C)C)CC[C@]43C)[C@@H]12", "growth": "3.76% (active)"}
{"smiles": "O=C(Nc1ccccc1O)c1ccc(CNc2ccnc(C(F)(F)F)c2)cc1", "growth": "-8.29% (active)"}
{"smiles": "CN1c2ccccc2S(=O)(=O)n2c(SCC(=O)Nc3nc4ccc(F)cc4s3)nnc21", "growth": "31.1%"}
{"smiles": "CC(=O)Nc1sc2c(c1-c1nc3ccccc3s1)CNC2", "growth": "22.6%"}
{"smiles": "COc1cc(-c2cc(-c3ccc(Nc4nc(Nc5ccc(Cl)cc5)nc(Nc5ccc(Cl)cc5)n4)cc3)no2)cc(OC)c1OC", "growth": "-5.88% (active)"}
{"smiles": "CC1(C)N=C(N)N=C(N)N1c1ccc(S(=O)(=O)Nc2nccs2)cc1", "growth": "101%"}
{"smiles": "C=C1C(=O)O[C@@H]2C3C(=C(C)CC[C@@H]12)CC1O[C@]13C", "note": "(stereo not given in full)", "growth": "23.2% [6.75 µM]"}
{"smiles": "CSc1nc(-c2ccco2)c(C#N)c(=O)n1C", "growth": "88.7%"}
{"smiles": "N=C(N)c1ccc(-c2ccc(-c3cc(Cl)cc(Cl)c3)s2)s1", "growth": "-12.4% (active)"}
{"smiles": "O=C(NCCCCO)c1cncnc1Nc1ccc2c(ccn2Cc2cccc(F)c2)c1", "growth": "103%"}
{"smiles": "Cc1ccc2c(c1)nc(C)n2-c1ncnc2c1CC(C)c1cc(O)ccc1N2C", "note": "(stereo not given)", "growth": "9.39% (active)"}
{"smiles": "O=C(N/N=C/c1ccc(Cl)cc1)c1ccc(NC(=O)c2ccccn2)cc1", "growth": "91%"}
{"smiles": "O=C1C=C(SCCO)C(=O)c2ccccc21", "growth": "-14.4% (active)"}
{"smiles": "O=C(c1ccc(Br)cc1)C(Br)C(c1ccc(Cl)cc1)C(c1ccccc1)[N+](=O)[O-]", "note": "(stereo not given)", "growth": "90.3%"}
{"smiles": "COc1cc(-c2ccc(-c3ccc(C(=N)N)cc3)s2)cc(OC)c1OC", "growth": "26.9%"}
{"smiles": "O=C(/C=C/C12c3ccccc3C(c3ccccc31)C1C(=O)NC(=O)C12)c1ccc(Cl)cc1Cl", "note": "(stereo not given)", "growth": "-8.25% (active)"}
{"smiles": "CC(=O)c1sc(-c2ccc(F)cc2)cc1O", "growth": "97.6%"}
{"smiles": "Cc1nc2sc(C(=O)Nc3ccccn3)c(N)c2cc1C(C)O", "note": "(stereo not given)", "growth": "49.6%"}
{"smiles": "Cc1ccc(NC(=O)c2cc3ccccc3cc2O)c(C)c1", "growth": "67.8%"}
{"smiles": "Cc1cccc(N2C(=O)/C(=C/C(Cl)=C/c3ccc([N+](=O)[O-])cc3)SC2=S)c1C", "growth": "3.24% (active)"}
{"smiles": "COc1ccc(/C=C(\\C(=O)NCc2cccnc2)S(=O)(=O)c2ccccc2)cc1OC", "growth": "9.07% (active)"}
{"smiles": "C=C1SC(=Nc2ccccc2Cl)N(C(=O)c2sc3ccccc3c2Cl)C1(C)C", "growth": "19.8%"}
{"smiles": "O=C(CN1C(=O)S/C(=C\\C(Cl)=C\\c2ccccc2)C1=O)NC1CCS(=O)(=O)C1", "note": "(stereo not given)", "growth": "12.3%"}
{"smiles": "C=CCN=c1sc(-c2ccc3ccccc3c2)cn1NC(=O)c1cc2ccc1CCc1ccc(cc1)CC2", "growth": "41.2%"}
{"smiles": "COc1ccc(-c2cc(-c3cc(OC)ccc3OC)nc(SCC(C)=O)c2C#N)cc1", "growth": "69.2%"}
{"smiles": "Cc1cc(C(=O)CCCC(=O)c2cc(C)c(O)c(C)c2)cc(C)c1O", "growth": "96.6%"}
{"smiles": "Cn1c(=O)c2[nH]c(SC/C(=N/O)c3ccc(Br)cc3)nc2n(C)c1=O", "growth": "83.9%"}
{"smiles": "CCOC(=O)/C=C1\\S/C(=N\\Nc2cc(=O)[nH]c3ccc(Br)cc23)N(c2ccccc2)C1=O", "growth": "10.5%"}
{"smiles": "CCCCCCCCn1ccc2cc(NC(=O)CN=[N+]=[N-])ccc21", "growth": "39%"}
{"smiles": "COCCn1cc(-c2nc(-c3cc4cccnc4n3C)cs2)c2ccccc21", "growth": "46.2%"}
{"smiles": "CN(C)CCCNC(=O)c1cncnc1Nc1ccc2c(ccn2Cc2cccc(F)c2)c1", "growth": "67%"}
{"smiles": "CCOC(=O)c1[nH]cc2c1CCc1sc(Nc3ccccn3)nc1-2", "growth": "-2.37% (active)"}
{"smiles": "Nc1c(Cl)cc(/C=C2\\C=Cc3ccccc32)cc1Cl", "growth": "106%"}
{"smiles": "CCOC(=O)NCCCC(=O)NCCc1ccccc1", "growth": "108%"}
{"smiles": "CN1C(=O)/C(=C/c2ccc(C(=O)Nc3ncc(Cc4cc(Cl)ccc4Cl)s3)cc2)SC1=S", "growth": "62.9%"}
{"smiles": "Fc1cccc(-c2nc(-c3c[nH]c4ncccc34)cs2)c1", "growth": "72% [100 µM]"}
{"smiles": "CCOC(=O)C/C(=N\\Nc1cc(=O)[nH]c2ccc(OC)cc12)C(=O)OCC", "growth": "-47.5% (active)"}
{"smiles": "COc1ccc(C(c2cc(OC)c(OC)c(OC)c2)N2CCCCC2)cc1", "note": "(stereo not given)", "growth": "29.9%"}
{"smiles": "CCN(CC)c1ccc(-c2cc(-c3cc(OC)c(OC)c(OC)c3)nc(N3CCC(O)CC3)c2C#N)cc1", "growth": "16.4%"}
